In PubChem BioAssay (NCATS):
Results filed as inconclusive are left out. A call without a number means that no potency is given here. The source made the active and inactive calls. Unless noted, calls follow the shape of the dose curve; as a rule, active = well fitted curve in the direction sought with a large enough effect in the repeat runs; inconclusive = weak or mixed curves; inactive = no such curve, though single readings can be large; an effect the other way counts as inactive or inconclusive.

How the values were obtained:
[1] = Primary qHTS for small molecule stabilizers of the endoplasmic reticulum resident proteome: Secreted ER Calcium Modulated Protein (SERCaMP) assay (AID 1508630; active = well fitted curve in the direction sought with a large enough effect; an effect the other way counts as inactive or inconclusive)
Summary of the method: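 GLuc-SERCaMP-expressing SH-SY5Y cells, pretreated 16 h with compound, are challenged with thapsigargin to empty ER calcium stores; after 4 h, coelenterazine is added directly to the medium and luminescence is imaged.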

[2] = A High-Content qHTS Against Drug Library for the Identification of Small Molecules that Inhibit DYT1 Early Onset Primary Dystonia-Associated Cell Pathology (AID 1645839; calls by dose curve)
Summary of the method: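 In this high-content image screen, delE TorsinA mislocalization in inducible Flp-In 293 cells is scored as %pathology, with cell count serving as the counterscreen. Compound exposure lasts 48 h under tetracycline induction in reduced-serum medium.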

[3] = molecular target: Cytochrome P450 2D6 (Homo sapiens) (UniProt P10635); experiment: Cytochrome P450 family 2 subfamily D member 6 (CYP2D6) small molecule antagonists: luciferase biochemical (cell-free) qHTS assay (AID 1645840); also: nearly all actives have a fitted effect of over 55% in size; also: potency is read from the fitted curve at half-maximal effect
Summary of the method: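 P450-Glo luminescent screen: recombinant CYP2D6 enzyme–proluciferin substrate mix preincubated with compound 10 min at room temperature, then NADPH regeneration added for 1 h at room temperature. Detection reagent added for 20 min; luciferin light read as relative luminescence units.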

[4] = molecular target: Cytochrome P450 2C9 (Homo sapiens) (UniProt P11712); experiment: Cytochrome P450 family 2 subfamily C member 9 (CYP2C9) small molecule antagonists: luciferase biochemical (cell-free) qHTS assay (AID 1645842); also: nearly all actives have a fitted effect of over 55% in size; also: potency is read from the fitted curve at half-maximal effect
Summary of the method: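 Luminescence, after 20 min with luciferin detection reagent, reflected CYP2C9 turnover during a 1 h NADPH-driven reaction at 37C. Enzyme-substrate mix contained 0.4% bovine serum albumin and was preincubated with compound 10 min at room temperature.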

[5] = Primary qHTS to identify inhibitors of SARS-CoV-2 cell entry (AID 1645846; calls by dose curve; also: nearly all actives have a fitted effect of over 45% in size); details: activity change, negative = inhibition: at 57.1 µM (top of the series) unless noted
Summary of the method: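 Luminescence readout (Bright-Glo luciferase) 48 h after pseudoparticle addition. HEK293-ACE2 cells, 1500/well; compound pre-incubation 1 h; Normalized to spike PP and bald PP.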

[6] = molecular target: Cytochrome P450 3A4 (Homo sapiens) (UniProt P08684); experiment: Cytochrome P450 family 3 subfamily A member 4 (CYP3A4) small molecule antagonists: luciferase qHTS assay (AID 1645841); also: nearly all actives have a fitted effect of over 45% in size
Summary of the method: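 Luminescent CYP3A4 activity readout: compounds plus enzyme-substrate mix 10 min at room temperature, reaction started with NADPH regenerating system for 1 h, stopped with detection reagent, read after 20 min. Ketoconazole served as control.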

[7] = Cytotoxicity counterscreen for inhibitors of SARS-CoV-2 cell entry (AID 1645845; calls by dose curve; also: nearly all actives have a fitted effect of over 50% in size)
Summary of the method: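 48 h compound treatment (after 1 h preincubation), HEK293-ACE2 cells, 37 C/5% CO2; ATP luminescence endpoint; normalized to cell wells and media blanks.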

Papain (Carica papaya) = Papain (Carica papaya) (UniProt P00784); experiment: Primary qHTS assay for inhibitors of the protease papain (AID 1645873; active = well fitted curve in the direction sought with a large enough effect; an effect the other way counts as inactive or inconclusive;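 also: papain turnover of Z-FR-AMC read as the AMC fluorescence gain over 10 min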)
Sequence of Papain (Carica papaya) (P00784 whole entry, looked up): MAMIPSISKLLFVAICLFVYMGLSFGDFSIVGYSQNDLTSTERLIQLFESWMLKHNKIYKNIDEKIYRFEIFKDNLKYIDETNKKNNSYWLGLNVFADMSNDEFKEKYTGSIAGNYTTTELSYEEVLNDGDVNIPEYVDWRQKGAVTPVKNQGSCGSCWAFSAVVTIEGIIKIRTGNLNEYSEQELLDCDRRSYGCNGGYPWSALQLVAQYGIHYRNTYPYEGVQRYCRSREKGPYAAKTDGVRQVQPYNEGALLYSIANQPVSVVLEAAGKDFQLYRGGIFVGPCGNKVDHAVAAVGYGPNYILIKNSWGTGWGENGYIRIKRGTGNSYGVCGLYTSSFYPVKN

Sequence of Cytochrome P450 3A4 (Homo sapiens) (P08684 whole entry, looked up): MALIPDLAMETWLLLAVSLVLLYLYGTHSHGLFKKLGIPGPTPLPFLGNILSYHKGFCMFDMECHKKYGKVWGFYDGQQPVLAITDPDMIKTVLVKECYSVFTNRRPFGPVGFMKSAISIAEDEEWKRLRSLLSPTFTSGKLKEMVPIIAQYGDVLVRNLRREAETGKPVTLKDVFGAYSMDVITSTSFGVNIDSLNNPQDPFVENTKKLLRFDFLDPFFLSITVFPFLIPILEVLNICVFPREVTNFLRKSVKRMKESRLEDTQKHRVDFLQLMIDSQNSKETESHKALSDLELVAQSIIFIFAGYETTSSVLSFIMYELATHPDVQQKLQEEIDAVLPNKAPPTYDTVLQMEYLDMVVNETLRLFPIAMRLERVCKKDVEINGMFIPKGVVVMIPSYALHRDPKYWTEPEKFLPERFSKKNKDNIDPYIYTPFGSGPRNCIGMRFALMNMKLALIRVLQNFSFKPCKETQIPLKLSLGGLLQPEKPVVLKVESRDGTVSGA
Sequence of Cytochrome P450 2D6 (Homo sapiens) (P10635 whole entry, looked up): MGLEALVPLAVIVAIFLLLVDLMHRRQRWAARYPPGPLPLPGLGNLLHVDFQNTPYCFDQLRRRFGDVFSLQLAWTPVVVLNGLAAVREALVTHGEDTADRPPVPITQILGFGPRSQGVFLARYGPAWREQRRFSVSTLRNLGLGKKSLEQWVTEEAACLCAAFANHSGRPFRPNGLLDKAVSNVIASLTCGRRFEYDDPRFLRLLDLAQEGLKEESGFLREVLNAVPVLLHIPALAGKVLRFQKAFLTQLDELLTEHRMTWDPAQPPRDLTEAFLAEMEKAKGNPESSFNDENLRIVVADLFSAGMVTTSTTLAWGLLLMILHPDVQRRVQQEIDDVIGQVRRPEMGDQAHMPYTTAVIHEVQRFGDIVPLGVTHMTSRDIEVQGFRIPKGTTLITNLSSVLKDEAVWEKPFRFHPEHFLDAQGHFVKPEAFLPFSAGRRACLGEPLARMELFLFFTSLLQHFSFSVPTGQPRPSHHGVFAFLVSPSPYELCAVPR
Sequence of Cytochrome P450 2C9 (Homo sapiens) (P11712 whole entry, looked up): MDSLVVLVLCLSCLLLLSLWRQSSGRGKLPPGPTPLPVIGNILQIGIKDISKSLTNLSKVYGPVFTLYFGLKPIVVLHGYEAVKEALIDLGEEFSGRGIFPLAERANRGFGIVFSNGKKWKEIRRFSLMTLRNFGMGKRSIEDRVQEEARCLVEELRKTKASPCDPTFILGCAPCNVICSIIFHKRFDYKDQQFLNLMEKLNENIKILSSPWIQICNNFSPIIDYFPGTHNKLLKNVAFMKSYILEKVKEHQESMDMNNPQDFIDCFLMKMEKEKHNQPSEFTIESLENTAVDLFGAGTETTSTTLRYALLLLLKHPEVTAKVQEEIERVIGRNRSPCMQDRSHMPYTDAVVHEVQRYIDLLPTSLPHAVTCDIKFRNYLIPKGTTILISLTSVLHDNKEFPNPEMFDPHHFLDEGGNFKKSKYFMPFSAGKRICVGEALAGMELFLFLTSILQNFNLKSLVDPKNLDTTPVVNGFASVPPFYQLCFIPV

CCNc1nc(Cl)nc(NCC)n1
outcome [1]: inactive
outcome [2]: inactive
Potency [3]: inactive
Potency [4]: inactive

CC(Cc1ccc2c(c1)OCO2)NO (stereo not given)
outcome [1]: inactive
outcome [2]: inactive
Potency [3]: 61.1 µM (active)
Potency [4]: 38.6 µM (active)

O=C(O)c1nn(Cc2ccc(Cl)cc2Cl)c2ccccc12
outcome [1]: inactive
outcome [2]: inactive
Potency [3]: inactive
Potency [4]: inactive
activity change, negative = inhibition [5]: -33.8%

ClCCCN1CCN(c2cccc(Cl)c2)CC1
outcome [1]: inactive
outcome [2]: inactive
Potency [3]: 1.1 µM (active)
Potency [6]: inactive

C[N+](C)(C)CCOC(=O)C(O)(c1ccccc1)c1ccccc1
outcome [1]: inactive
outcome [2]: inactive
Potency [3]: 15.5 µM (active)
Potency [4]: inactive

CN1C(=O)CN=C(c2ccccc2)c2cc([N+](=O)[O-])ccc21
outcome [1]: inactive
outcome [2]: inactive
Potency [3]: inactive
Potency [4]: inactive

CCOC(=O)c1cncn1C(C)c1ccccc1 (stereo not given)
outcome [1]: inactive
outcome [2]: inactive
Potency [3]: inactive
Potency [4]: 11 µM (active)
Potency [7]: inactive
Potency [5]: inactive

O=c1[nH]c2cc(Cl)ccc2n1C1CCNCC1
outcome [1]: inactive
outcome [2]: inactive
Potency [3]: 19.5 µM (active)
Potency [4]: inactive

Cc1ncc2n1-c1ccc(Cl)cc1C(c1ccccc1F)=NC2
outcome [1]: inactive
outcome [2]: inactive

CCN1CCCC1CNC(=O)C(O)(c1ccccc1)c1ccccc1 (stereo not given)
outcome [1]: inactive
outcome [2]: inactive
Potency [3]: 3.09 µM (active)
Potency [4]: inactive

NCc1cccnc1
outcome [1]: inactive
outcome [2]: inactive
Potency [3]: inactive
Potency [4]: inactive

CC(C)(C)OC(=O)c1ncn2c1[C@@H]1CCCN1C(=O)c1c(Br)cccc1-2
outcome [1]: inactive
outcome [2]: inactive
Potency [3]: inactive
Potency [4]: 4.36 µM (active)

OC(O)C(Cl)(Cl)Cl
outcome [1]: inactive
outcome [2]: inactive
Potency [3]: inactive
Potency [4]: inactive

CC(C)(O)C(Cl)(Cl)Cl
outcome [1]: inactive
outcome [2]: inactive
Potency [3]: inactive
Potency [4]: inactive
Potency [7]: inactive
Potency [5]: inactive

C[C@H]1CNCCc2ccc(Cl)cc21
outcome [1]: inactive
outcome [2]: inactive
Potency [3]: 1.95 µM (active)
Potency [6]: inactive
Potency [4]: inactive

COc1ccc2c(C(=O)c3ccc(Cl)cc3)c(C)n(CC(=O)O)c2c1
outcome [1]: inactive
outcome [2]: inactive
Potency [3]: inactive

COc1ccc(OC)c(CC(C)N)c1 (stereo not given)
outcome [1]: inactive
outcome [2]: inactive
Potency [3]: 6.05 µM (active)
Potency [4]: inactive

CCCN(CCC)CCc1c[nH]c2ccccc12
outcome [1]: inactive
outcome [2]: inactive
Potency [3]: 0.394 µM (active)
Potency [6]: inactive
Potency [4]: inactive

CCN(CC)CCOC(=O)C(C)(c1ccccc1)c1ccccc1
outcome [1]: inactive
outcome [2]: inactive
Potency [3]: 1.38 µM (active)
Potency [4]: 3.89 µM (active)

CC(C)=C[C@@H]1[C@@H](C(=O)OCc2coc(Cc3ccccc3)c2)C1(C)C
outcome [1]: inactive
outcome [2]: inactive
Potency [3]: inactive
Potency [4]: 7.76 µM (active)

COc1cc(CC#N)cc(OC)c1OC
outcome [1]: inactive
outcome [2]: inactive
Potency [3]: inactive
Potency [4]: inactive

CC(Cc1ccccc1)NCCCCl (stereo not given)
outcome [1]: inactive
outcome [2]: inactive
Potency [3]: 1.23 µM (active)
Potency [4]: inactive
Potency [7]: inactive

CC(CC(C(N)=O)(c1ccccc1)c1ccccc1)N(C)C (stereo not given)
outcome [1]: inactive
outcome [2]: inactive
Potency [3]: 7.76 µM (active)
Potency [4]: inactive
Potency [7]: inactive

COc1cc(C[C@@H](C)N)c(OC)cc1C
outcome [1]: inactive
outcome [2]: inactive
Potency [3]: 38.1 µM (active)
Potency [4]: inactive

C1CN2CCC1CC2
outcome [1]: inactive
outcome [2]: inactive
Potency [3]: inactive
Potency [4]: inactive

CCOC(=O)NC(O)C(Cl)(Cl)Cl (stereo not given)
outcome [1]: inactive
outcome [2]: inactive
Potency [3]: inactive
Potency [4]: inactive

Cc1nnc2n1-c1sc(CCC(=O)N3CCOCC3)cc1C(c1ccccc1Cl)=NC2
outcome [1]: inactive
outcome [2]: inactive
Potency [3]: inactive
Potency [4]: inactive
Potency [7]: inactive

CC(C)C(Br)C(=O)NC(N)=O (stereo not given)
outcome [1]: inactive
outcome [2]: inactive
Potency [3]: inactive
Potency [4]: inactive
Potency [7]: inactive

c1ccc2nc(N3CCNCC3)ccc2c1
outcome [1]: inactive
outcome [2]: inactive
Potency [3]: inactive
Potency [4]: inactive

CNC(C)Cc1ccc2c(c1)OCO2 (stereo not given)
outcome [1]: inactive
outcome [2]: inactive
Potency [3]: 0.693 µM (active)
Potency [4]: inactive

CCS(=O)(=O)C(C)(C)S(=O)(=O)CC
outcome [1]: inactive
outcome [2]: inactive
Potency [3]: inactive
Potency [4]: inactive

CCCC(C)C1(CC)C(=O)N=C(S)NC1=O (stereo not given)
outcome [1]: inactive
outcome [2]: inactive
Potency [3]: inactive
Potency [4]: 15.5 µM (active)

CCOC(=O)c1ncn2c1CN(C)C(=O)c1c(I)cccc1-2
outcome [1]: inactive
outcome [2]: inactive
Potency [3]: inactive
Potency [4]: inactive
Potency [7]: inactive
Potency [5]: inactive

O=C(O)Cc1ccccc1
outcome [1]: inactive
outcome [2]: inactive
Potency [3]: 15.5 µM (active)
Potency [4]: inactive
Potency [7]: inactive
Potency [5]: inactive

COc1cc(N)c(Cl)cc1C(=O)NC1CN2CCC1CC2 (stereo not given)
outcome [1]: inactive
outcome [2]: inactive
Potency [3]: 15.5 µM (active)
Potency [4]: inactive

COc1ccc(C(=O)N2CCCC2=O)cc1
outcome [1]: inactive
outcome [2]: inactive
Potency [3]: inactive
Potency [4]: inactive
Potency [7]: inactive
Potency [5]: inactive
activity change, negative = inhibition [5]: 9.75%
outcome (Papain (Carica papaya)): inactive
